# Results reported in PubChem BioAssay (NCATS).
# Records with an inconclusive call do not appear. Entries that show only a call come without a potency. A number with no mark means an inactive call. Active and inactive are the calls of the source. Calls come from the whole dose curve.
# Tests used:
# [1] = Primary qHTS for Huh7 cytotoxicity: counterscreen for inhibitors of MERS-S pseudotyped particle cell entry (AID 1479147)
# [2] = Primary qHTS for inhibitors of MERS-S pseudo-typed particle cell entry (AID 1479149); note: nearly all actives have a fitted effect of over 60% in size
# [3] = Primary qHTS for Vero E6 cytotoxicity: counterscreen for inhibitors of SARS-S pseudo-typed particle cell entry (AID 1479150)
# [4] = Primary qHTS for inhibitors of SARS-S pseudo-typed particle cell entry (AID 1479145); note: nearly all actives have a fitted effect of over 45% in size
# [5] = Confirmatory qHTS for VERO E6 Cytotoxicity Assay: Counterscreen for SARS-CoV-2 CPE Assay (AID 1508605); note: nearly all actives have a fitted effect of over 60% in size
# Potency is the fitted concentration of half-maximal effect.
smiles,measurement,setting,value
Oc1c(Cl)cc(Cl)cc1Sc1cc(Cl)cc(Cl)c1O,Potency,[1],inactive
CCN(CC)C(=O)Nc1ccc(OCC(O)CNC(C)(C)C)c(C(C)=O)c1 (stereo unspecified),Potency,[1],inactive
same,Potency,[2],inactive
same,Potency,[3],inactive
O=C(O)c1cccc(-c2noc(-c3ccccc3F)n2)c1,Potency,[4],inactive
same,Potency,[2],inactive
N/C(=N\N=C\c1ccc(Cl)cc1)N/N=C/c1ccc(Cl)cc1,Potency,[1],inactive
same,Potency,[2],inactive
Oc1ccc(O)cc1,Potency,[4],inactive
same,Potency,[3],inactive
CC(C)=CCC/C(C)=C/CC/C(C)=C/C(=O)OCC(=O)[C@@]1(O)CC[C@H]2[C@@H]3CCC4=CC(=O)C=C[C@]4(C)[C@H]3[C@@H](O)C[C@@]21C,Potency,[4],inactive
same,Potency,[3],inactive
CC(C)N=C(N)/N=C(\N)Nc1ccc(Cl)cc1,Potency,[1],inactive
same,Potency,[2],inactive
Oc1c(I)cc(Cl)c2cccnc12,Potency,[4],inactive
same,Potency,[3],inactive
same,Potency,[5],3.16 µM (active)
CN(C)c1ccc(C(=C2C=CC(=[N+](C)C)C=C2)c2ccccc2)cc1,Potency,[4],2.24 µM (active)
same,Potency,[2],0.891 µM (active)
C[C@]12CCC(=O)C=C1[C@@H]1C[C@@H]1[C@H]1[C@@H]3[C@@H]4C[C@@H]4[C@@]4(CCC(=O)O4)[C@@]3(C)CC[C@@H]12,Potency,[4],inactive
same,Potency,[1],inactive
same,Potency,[3],inactive
CCCCCCCCCCCCOCCOCCOCCOCCOCCOCCOCCOCCOCCO,Potency,[1],inactive
same,Potency,[2],8.91 µM (active)
CCCCCCc1ccc(O)cc1O,Potency,[4],inactive
same,Potency,[2],0.891 µM (active)
same,Potency,[3],inactive
CN1CCCC(CC2c3ccccc3Sc3ccccc32)C1 (stereo unspecified),Potency,[4],20 µM (active)
same,Potency,[3],inactive
CC(Oc1c(Cl)cccc1Cl)C1=NCCN1 (stereo unspecified),Potency,[1],inactive
same,Potency,[2],inactive
same,Potency,[3],inactive
NS(=O)(=O)c1cc(C(=O)O)c(NCc2ccco2)cc1Cl,Potency,[1],inactive
same,Potency,[2],inactive
same,Potency,[3],inactive
O=S(=O)(c1cccc2cnccc12)N1CCCNCC1,Potency,[1],inactive
same,Potency,[2],inactive
same,Potency,[3],inactive
CCCCC(CC)COC(=O)C(C#N)=C(c1ccccc1)c1ccccc1 (stereo unspecified),Potency,[1],inactive
same,Potency,[2],inactive
same,Potency,[3],inactive
O=C(OCC(O)CO)c1ccccc1Nc1ccnc2cc(Cl)ccc12 (stereo unspecified),Potency,[1],inactive
same,Potency,[2],inactive
same,Potency,[3],inactive
C1CCN2C[C@@H]3C[C@@H](CN4CCCC[C@@H]34)[C@H]2C1,Potency,[1],inactive
same,Potency,[2],inactive
same,Potency,[3],inactive
O=C(OCc1ccccc1)c1ccc(O)cc1,Potency,[1],inactive
same,Potency,[2],inactive
same,Potency,[3],inactive
CCN(CC)CCOC(=O)C(Cc1cccc2ccccc12)CC1CCCO1 (stereo unspecified),Potency,[1],inactive
same,Potency,[2],inactive
same,Potency,[3],inactive
CCn1c(=O)c2c(nc(C=Cc3ccc(OC)c(OC)c3)n2C)n(CC)c1=O,Potency,[1],inactive
same,Potency,[2],inactive
same,Potency,[3],inactive
CC[N+](CC)(CC(=O)Nc1c(C)cccc1C)Cc1ccccc1,Potency,[1],inactive
same,Potency,[2],inactive
same,Potency,[3],inactive
CCOC(=O)[C@H](CCc1ccccc1)N[C@@H](C)C(=O)N1C(=O)N(C)C[C@H]1C(=O)O,Potency,[1],inactive
same,Potency,[2],inactive
same,Potency,[3],inactive
Cn1cc(C(=O)[C@@H]2CCc3nc[nH]c3C2)c2ccccc21,Potency,[1],inactive
same,Potency,[2],inactive
same,Potency,[3],inactive
CCOC(CN1CCN(CC(C)C(=O)c2ccccc2)CC1)c1ccccc1 (stereo unspecified),Potency,[1],inactive
same,Potency,[2],inactive
same,Potency,[3],inactive
C[C@@H](C1=C(CCN(C)C)Cc2ccccc21)c1ccccn1,Potency,[1],inactive
same,Potency,[2],inactive
same,Potency,[3],inactive
C/C=C/C(=O)N(CC)c1ccccc1C,Potency,[1],inactive
same,Potency,[2],inactive
same,Potency,[3],inactive
CCOCCn1c(N2CCCN(C)CC2)nc2ccccc21,Potency,[1],inactive
same,Potency,[2],inactive
same,Potency,[3],inactive
COc1ccnc2c1CCCCC2S(=O)c1nc2ccccc2[nH]1 (stereo unspecified),Potency,[1],inactive
same,Potency,[2],inactive
same,Potency,[3],inactive
COc1ccc2cc3[n+](cc2c1OC)CCc1cc2c(cc1-3)OCO2,Potency,[1],inactive
same,Potency,[2],12.6 µM (active)
same,Potency,[3],inactive
CN(C)CCN(Cc1ccccc1)c1ccccn1,Potency,[1],inactive
same,Potency,[2],inactive
same,Potency,[3],inactive
CC1CC(=O)NN=C1c1ccc(NCC(C)(C)NCC(O)COc2cc(Cl)ccc2C#N)cc1 (stereo unspecified),Potency,[1],inactive
same,Potency,[2],inactive
same,Potency,[3],inactive
COc1ccc(C(Cl)=C(c2ccc(OC)cc2)c2ccc(OC)cc2)cc1,Potency,[1],inactive
same,Potency,[2],inactive
same,Potency,[3],inactive
OC(CCN1CCCCC1)(c1ccccc1)c1ccccc1,Potency,[1],inactive
same,Potency,[2],inactive
same,Potency,[3],inactive
CC(=O)[C@@]1(O)CC[C@H]2[C@@H]3C[C@H](C)C4=CC(=O)CC[C@]4(C)[C@H]3CC[C@@]21C,Potency,[1],inactive
same,Potency,[2],inactive
same,Potency,[3],inactive
O=C1OC(c2ccc(O)cc2)(c2ccc(O)cc2)c2ccccc21,Potency,[1],inactive
same,Potency,[2],inactive
same,Potency,[3],inactive
OCc1ccccc1O,Potency,[1],inactive
same,Potency,[2],inactive
same,Potency,[3],inactive
COc1cc(NS(=O)(=O)c2ccc(N)cc2)ncn1,Potency,[1],inactive
same,Potency,[2],inactive
same,Potency,[3],inactive
CC(=O)Nc1ccc(S(=O)(=O)Nc2ccc([N+](=O)[O-])cc2)cc1,Potency,[1],inactive
same,Potency,[2],inactive
same,Potency,[3],inactive
C=CCc1ccccc1OCC(O)CNC(C)C (stereo unspecified),Potency,[1],inactive
same,Potency,[2],inactive
same,Potency,[3],inactive
Nc1ccn(C2CO[C@H](CO)O2)c(=O)n1 (stereo partly specified),Potency,[1],inactive
same,Potency,[2],inactive
same,Potency,[3],inactive
O=c1oc2c(O)c(O)cc3c(=O)oc4c(O)c(O)cc1c4c23,Potency,[1],inactive
same,Potency,[2],inactive
same,Potency,[3],inactive
CCCC(=O)OC[C@@H](OC(=O)CCC)[C@@H](OC(=O)CCC)[C@H](Cn1c2nc(=O)[nH]c(=O)c-2nc2cc(C)c(C)cc21)OC(=O)CCC,Potency,[1],inactive
same,Potency,[2],inactive
same,Potency,[3],inactive
CCc1oc2ccccc2c1C(=O)c1cc(Br)c(O)c(Br)c1,Potency,[1],inactive
same,Potency,[2],inactive
same,Potency,[3],inactive
C#CC1(O)CC[C@H]2[C@@H]3CCC4=CCCC[C@@H]4[C@H]3CC[C@@]21C (stereo partly specified),Potency,[1],inactive
same,Potency,[2],inactive
same,Potency,[3],inactive
CCN(CC)CCOc1ccccc1C(=O)CCc1ccccc1,Potency,[1],inactive
same,Potency,[2],inactive
same,Potency,[3],inactive
C/C=C(/C(=C/C)c1ccc(O)cc1)c1ccc(O)cc1,Potency,[1],inactive
same,Potency,[2],inactive
same,Potency,[3],inactive
C=C1c2cccc(O)c2C(O)=C2C(=O)[C@]3(O)C(O)=C(C(N)=O)C(=O)[C@@H](N(C)C)[C@@H]3[C@@H](O)[C@H]12,Potency,[1],inactive
same,Potency,[2],inactive
same,Potency,[3],inactive
CN(C)CCCOC1(Cc2ccccc2)CCCCCC1,Potency,[1],inactive
same,Potency,[2],inactive
same,Potency,[3],inactive
CCOC(=O)c1ccc(OC(=O)CCCCCN=C(N)N)cc1,Potency,[1],inactive
same,Potency,[2],inactive
same,Potency,[3],inactive
CCOc1ccc(C(=O)OCCN(CC)CC)cc1,Potency,[1],inactive
same,Potency,[2],inactive
same,Potency,[3],inactive
Cc1ccc(N(CC2=NCCN2)c2cccc(O)c2)cc1,Potency,[1],inactive
same,Potency,[2],inactive
same,Potency,[3],inactive
CN1CCC(=C2c3ccccc3CC(=O)c3sccc32)CC1,Potency,[1],inactive
same,Potency,[2],inactive
same,Potency,[3],inactive
COc1ccccc1OC(=O)Oc1ccccc1OC,Potency,[1],inactive
same,Potency,[2],inactive
same,Potency,[3],inactive
NS(=O)(=O)c1cc2c(cc1Cl)CN(C1CCCCC1)C2=O,Potency,[1],inactive
same,Potency,[2],inactive
same,Potency,[3],inactive
COC(=O)C1=C(C)NC(C)=C(C(=O)OC)C1c1ccccc1[N+](=O)[O-],Potency,[1],inactive
same,Potency,[2],inactive
same,Potency,[3],inactive
O=c1[nH]c(=O)c2[nH]c(=O)[nH]c2[nH]1,outcome,[1],inactive [at 11.4 µM]
same,outcome,[2],inactive [at 11.4 µM]
same,outcome,[3],inactive [at 11.4 µM]
CCCCCCOC(=O)NC(=N)c1ccc(NCc2nc3cc(C(=O)N(CCC(=O)OCC)c4ccccn4)ccc3n2C)cc1,Potency,[1],inactive
same,Potency,[2],10 µM (active)
same,Potency,[3],inactive
CCOc1ccccc1O[C@H](c1ccccc1)[C@H]1CNCCO1,Potency,[1],inactive
same,Potency,[2],inactive
same,Potency,[3],inactive
Cc1ncc(COP(=O)(O)O)c(C=O)c1O,Potency,[1],inactive
same,Potency,[2],inactive
same,Potency,[3],inactive
CC(=O)OCC(=O)Nc1cc(C#N)cc(NC(=O)COC(C)=O)c1Cl,Potency,[1],inactive
same,Potency,[2],inactive
same,Potency,[3],inactive
C[N+]1(C)CCC(=C(c2ccccc2)c2ccccc2)CC1,Potency,[1],inactive
same,Potency,[2],inactive
same,Potency,[3],inactive
O=C1CC2(CCCC2)CC(=O)N1CCCCN1CCN(c2ncccn2)CC1,Potency,[1],inactive
same,Potency,[2],inactive
same,Potency,[3],inactive
Nc1c(NC/C=C\COc2cc(CN3CCCCC3)ccn2)c(=O)c1=O,Potency,[1],inactive
same,Potency,[2],inactive
same,Potency,[3],inactive
CCCCN1CCCC[C@H]1C(=O)Nc1c(C)cccc1C,Potency,[1],inactive
same,Potency,[2],inactive
same,Potency,[3],inactive
CCOC(=O)OC(C)OC1=C(C(=O)Nc2ccccn2)N(C)S(=O)(=O)c2ccccc21 (stereo unspecified),Potency,[1],inactive
same,Potency,[2],inactive
same,Potency,[3],inactive
CN(Cc1cc(Br)cc(Br)c1N)C1CCCCC1,Potency,[1],inactive
same,Potency,[2],inactive
same,Potency,[3],inactive
CCN1C(=O)c2ccccc2C1Nc1ccc(OCCN2CCCCC2)cc1 (stereo unspecified),Potency,[1],inactive
same,Potency,[2],inactive
same,Potency,[3],inactive
CCOC(=O)c1cc(=O)c2c(OCC(COc3cccc4oc(C(=O)OCC)cc(=O)c34)OC(=O)[C@@H](N)CCCCN)cccc2o1,Potency,[1],inactive
same,Potency,[2],inactive
same,Potency,[3],inactive
CN(C)CCN1C(=O)c2ccccc2N(C)c2ccccc21,Potency,[1],inactive
same,Potency,[2],inactive
same,Potency,[3],inactive
O=C(O)c1ccccc1Nc1cc(Cl)ccc1C(=O)O,Potency,[1],inactive
same,Potency,[2],inactive
same,Potency,[3],inactive
CN1CCN(c2c(F)cc3c(=O)c(C(=O)O)cn(CCF)c3c2F)CC1,Potency,[1],inactive
same,Potency,[2],inactive
same,Potency,[3],inactive
CCN[C@@H]1C[C@H](N)[C@@H](OC2OC(CN)=CCC2N)[C@H](O)[C@H]1O[C@H]1OC[C@](C)(O)[C@H](NC)[C@H]1O (stereo partly specified),"activity change, negative = cytotoxicity",[1],-16.5% [at 0.573 µM]
same,outcome,[2],inactive [at 0.573 µM]
same,"activity change, negative = cytotoxicity",[3],-4.98% [at 0.573 µM]
C(=C\c1ccccc1)/CN1CCN(C(c2ccccc2)c2ccccc2)CC1,Potency,[1],inactive
same,Potency,[2],inactive
same,Potency,[3],inactive
CCCCCCCCCCCCOS(=O)(=O)O,Potency,[1],inactive
same,Potency,[2],inactive
same,Potency,[3],inactive
O=C1O[C@H]([C@@H](O)CO)C(O)=C1O,Potency,[1],inactive
same,Potency,[2],inactive
same,Potency,[3],inactive
CN1CCC(=C2c3ccccc3CCc3cccnc32)CC1,Potency,[1],inactive
same,Potency,[2],inactive
same,Potency,[3],inactive
CCOc1ccc(Cc2nccc3cc(OCC)c(OCC)cc23)cc1OCC,Potency,[1],12.6 µM (active)
same,Potency,[2],3.55 µM (active)
same,Potency,[3],17.8 µM (active)
CCOC(=O)[C@H](CCc1ccccc1)N[C@@H](C)C(=O)N(CC(=O)O)C1Cc2ccccc2C1,Potency,[1],inactive
same,Potency,[2],inactive
same,Potency,[3],inactive
c1ccc(CC2=NCCN2)cc1,Potency,[1],inactive
same,Potency,[2],inactive
same,Potency,[3],inactive
CCC1NC(=O)c2cc(S(N)(=O)=O)c(Cl)cc2N1 (stereo unspecified),Potency,[1],inactive
same,Potency,[2],inactive
same,Potency,[3],inactive
